Assay results: PubChem BioAssay (EPA / NIEHS)
Calls of active or inactive are those of the source. How the source made its calls: active means hit-call score of the fitted dose curve at least 0.9, where 1 is the maximum; inactive means score below 0.9.

Experiments:
[1] = read-out: TIMP metallopeptidase inhibitor 1 (TIMP1), TIMP1 (gene 7076); experiment: BSK_hDFCGF_TIMP1: BioMAP Diversity Plus: hDFCGF Assay for TIMP metallopeptidase inhibitor 1 (TIMP1) Biomarker Activity (AID 2283062); conditions: primary human foreskin fibroblasts; actives raise or lower the signal
Summary of the method: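 Human foreskin fibroblast primary cultures dosed for 24 h; secreted/surface TIMP-1 quantified by ELISA. Bidirectional curve fitting against DMSO baseline; cytotoxicity tracked in parallel cultures by SRB total-protein staining.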

[2] = read-out: Monokine induced gamma interferon (MIG), CXCL9 (gene 4283); experiment: BSK_hDFCGF_MIG: BioMAP Diversity Plus: hDFCGF Assay for Monokine induced gamma interferon (MIG) Biomarker Activity (AID 2283063); conditions: primary human foreskin fibroblasts; actives raise or lower the signal
Summary of the method: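 MIG/CXCL9 measured by ELISA 24 h after dosing primary human skin fibroblasts. Activity fitted in both directions against DMSO controls. Cytotoxicity was checked in parallel cultures by SRB staining read at 560 nm.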

[3] = read-out: Matrix Metallopeptidase 1 (MMP1), MMP1 (gene 4312); experiment: BSK_hDFCGF_MMP1: BioMAP Diversity Plus: hDFCGF Assay for Matrix Metallopeptidase 1 (MMP1) Biomarker Activity (AID 2283064); conditions: primary human foreskin fibroblasts; actives raise or lower the signal
Summary of the method: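 ELISA read-out of MMP1 from human foreskin fibroblasts (primary skin cells), 24 h post-dose. Gain or loss of signal was fitted bidirectionally versus DMSO negative control; cytotoxicity was checked by SRB in parallel cultures.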

[4] = read-out: Vascular cell adhesion molecule 1 (VCAM1), VCAM1 (gene 7412); experiment: BSK_hDFCGF_VCAM1: BioMAP Diversity Plus: hDFCGF Assay for Vascular cell adhesion molecule 1 (VCAM1) Biomarker Activity (AID 2283065); conditions: primary human foreskin fibroblasts; actives raise or lower the signal;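 on AC50: VCAM-1 protein level quantified by ELISA after 24 h chemical exposure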
Summary of the method: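 Human foreskin fibroblast primary cells dosed with chemical, VCAM-1 measured by ELISA at 24 h. Bidirectional curve fitting relative to DMSO as negative control/baseline.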

[5] = read-out: Plasminogen activator inhibitor-1 (PAI1), SERPINE1 (gene 5054); experiment: BSK_hDFCGF_PAI1: BioMAP Diversity Plus: hDFCGF Assay for Plasminogen activator inhibitor-1 (PAI1) Biomarker Activity (AID 2283066); conditions: primary human foreskin fibroblasts; actives raise or lower the signal
Summary of the method: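 PAI-1 levels in human dermal foreskin fibroblasts were quantified by ELISA 24 h after dosing, with gain or loss analysed against DMSO. Overt cytotoxicity was checked by sulforhodamine B total-protein staining in parallel cultures.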

[6] = read-out: Intercellular Adhesion Molecule 1 (ICAM1), ICAM1 (gene 3383); experiment: BSK_KF3CT_ICAM1: BioMAP Diversity Plus: KF3CT Assay for Intercellular Adhesion Molecule 1 (ICAM1) Biomarker Activity (AID 2283067); conditions: primary human keratinocytes with fibroblasts; actives raise or lower the signal
Summary of the method: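 Human keratinocyte–foreskin fibroblast co-culture was treated for 24 h. Cell-surface ICAM-1 was quantified by ELISA, fitted bidirectionally relative to DMSO. Cytotoxicity was checked in parallel cultures by SRB total-protein staining.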

[7] = read-out: Interferon-gamma inducible Protein 10 (IP10), CXCL10 (gene 3627); experiment: BSK_KF3CT_IP10: BioMAP Diversity Plus: KF3CT Assay for Interferon-gamma inducible Protein 10 (IP10) Biomarker Activity (AID 2283068); conditions: primary human keratinocytes with fibroblasts; actives raise or lower the signal
Summary of the method: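 ELISA read-out of IP-10 after 24 h chemical dosing of human skin primary co-culture (keratinocytes, foreskin fibroblasts). Gain or loss of signal relative to DMSO, bidirectional curve fit.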

[8] = BSK_KF3CT_SRB: Viability Assessment in the BioMAP Diversity Plus: KF3CT Assay (AID 2283069); conditions: primary human keratinocytes with fibroblasts
Summary of the method: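 SRB read-out at 560 nm (0.1% stain, TCA-fixed cells) gauges overt cytotoxicity in a human skin keratinocyte–fibroblast co-culture 24 h post-dosing. Signal change was fitted bidirectionally relative to DMSO control.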

[9] = read-out: Interleukin-1 alpha (IL1a), IL1A (gene 3552); experiment: BSK_KF3CT_IL1a: BioMAP Diversity Plus: KF3CT Assay for Interleukin-1 alpha (IL1a) Biomarker Activity (AID 2283070); conditions: primary human keratinocytes with fibroblasts; actives raise or lower the signal
Summary of the method: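 Primary skin co-culture (keratinocytes, foreskin fibroblasts), 24 h exposure; ELISA for IL-1a; bidirectional curve fit vs DMSO.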

[10] = read-out: Transforming growth factor beta 1 (TGFb1), TGFB1 (gene 7040); experiment: BSK_KF3CT_TGFb1: BioMAP Diversity Plus: KF3CT Assay for Transforming growth factor beta 1 (TGFb1) Biomarker Activity (AID 2283072); conditions: primary human keratinocytes with fibroblasts; actives raise or lower the signal
Summary of the method: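 ELISA quantifies TGF-b1 at 24 h post-dose in a primary human skin co-culture of keratinocytes and fibroblasts, with gain or loss judged against DMSO. Parallel SRB total-protein staining flags overt cytotoxicity.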

[11] = read-out: C-C motif chemokine 2 (Homo sapiens) (UniProt P13500); experiment: BSK_KF3CT_MCP1: BioMAP Diversity Plus: KF3CT Assay for Monocyte Chemoattractant Protein 1 (MCP1/CCL2) Biomarker Activity (AID 2283073); conditions: primary human keratinocytes with fibroblasts; actives raise or lower the signal
Summary of the method: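 Human keratinocyte–foreskin fibroblast co-culture; MCP-1 measured by ELISA 24 h after dosing. Bidirectional fit vs DMSO; cytotoxicity tracked by SRB total protein in parallel cultures.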

[12] = read-out: Matrix Metallopeptidase 9 (MMP9), MMP9 (gene 4318); experiment: BSK_KF3CT_MMP9: BioMAP Diversity Plus: KF3CT Assay for Matrix Metallopeptidase 9 (MMP9) Biomarker Activity (AID 2283074); conditions: primary human keratinocytes with fibroblasts; actives raise or lower the signal;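 on AC50: MMP9 protein level quantified by ELISA in the co-culture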
Summary of the method: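 ELISA read-out of MMP-9 at 24 h post-dosing in a co-culture of human skin keratinocytes and foreskin fibroblasts. Gain or loss of signal was fitted in both directions against DMSO.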

[13] = read-out: urokinase plasminogen activator (uPA), PLAU (gene 5328); experiment: BSK_KF3CT_uPA: BioMAP Diversity Plus: KF3CT Assay for urokinase plasminogen activator (uPA) Biomarker Activity (AID 2283075); conditions: primary human keratinocytes with fibroblasts; actives raise or lower the signal
Summary of the method: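 Skin co-culture (keratinocytes + foreskin fibroblasts), human primary; 24 h post-dose; uPA by ELISA; gain/loss fit vs DMSO baseline.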

[14] = read-out: CD40, CD40 (gene 958); experiment: BSK_LPS_CD40: BioMAP Diversity Plus: LPS Assay for CD40 Biomarker Activity (AID 2283076); conditions: primary human HUVEC with PBMC; actives raise or lower the signal
Summary of the method: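 HUVEC plus PBMC co-culture stimulated with LPS; CD40 quantified by ELISA 24 h after compound dosing. Fitting was bidirectional relative to DMSO. SRB staining of parallel cultures flagged overt cytotoxicity.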

[15] = read-out: E-selectin (Homo sapiens) (UniProt P16581); experiment: BSK_LPS_Eselectin: BioMAP Diversity Plus: LPS Assay for Eselectin Biomarker Activity (AID 2283077); conditions: primary human HUVEC with PBMC; actives raise or lower the signal
Summary of the method: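 Human umbilical vein endothelial cells co-cultured with PBMC under LPS stimulation; cell-surface E-selectin measured by ELISA 24 h after dosing. Change in either direction versus DMSO, with SRB total-protein staining in parallel cultures for cytotoxicity.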

[16] = read-out: Interleukin-8 (IL8), CXCL8 (gene 3576); experiment: BSK_LPS_IL8: BioMAP Diversity Plus: LPS Assay for Interleukin-8 (IL8) Biomarker Activity (AID 2283078); conditions: primary human HUVEC with PBMC; actives raise or lower the signal
Summary of the method: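 Human umbilical vein endothelial cells co-cultured with PBMC, LPS-stimulated, exposed to compound for 24 h. IL-8 quantified by ELISA; fitted in both directions against DMSO, with SRB total-protein staining of parallel cultures for cytotoxicity.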

[17] = BSK_LPS_SRB: Viability Assessment in the BioMAP Diversity Plus: LPS Assay (AID 2283079); conditions: primary human HUVEC with PBMC;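 further: total protein by sulforhodamine B absorbance as a cytotoxicity measure; measured one day after compound addition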
Summary of the method: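 Co-culture of human umbilical vein endothelial cells and PBMC, read 24 h after dosing. Total protein by 0.1% SRB staining after 10% TCA fixation, absorbance at 560 nm; bidirectional fit against DMSO.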

[18] = read-out: Interleukin-1 alpha (IL1a), IL1A (gene 3552); experiment: BSK_LPS_IL1a: BioMAP Diversity Plus: LPS Assay for Interleukin-1 alpha (IL1a) Biomarker Activity (AID 2283080); conditions: primary human HUVEC with PBMC; actives raise or lower the signal
Summary of the method: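 Human umbilical vein endothelial cells co-cultured with PBMC and stimulated with LPS; IL-1a measured by ELISA 24 h after dosing. Bidirectional fitting against DMSO; cytotoxicity checked by SRB staining in parallel cultures.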

[19] = read-out: Monocyte Chemoattractant Protein-1 (MCP1), CCL2 (gene 6347); experiment: BSK_LPS_MCP1: BioMAP Diversity Plus: LPS Assay for Monocyte Chemoattractant Protein-1 (MCP1) Biomarker Activity (AID 2283081); conditions: primary human HUVEC with PBMC; actives raise or lower the signal;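 on AC50: secreted MCP-1 protein quantified by ELISA in culture supernatant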
Summary of the method: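 Human umbilical vein endothelial cells co-cultured with PBMC, LPS-stimulated; secreted MCP-1 measured by ELISA 24 h after compound addition. Bidirectional curve fitting against DMSO baseline; SRB total-protein staining in parallel cultures for cytotoxicity.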

[20] = read-out: TIMP metallopeptidase inhibitor 2 (TIMP2), TIMP2 (gene 7077); experiment: BSK_KF3CT_TIMP2: BioMAP Diversity Plus: KF3CT Assay for TIMP metallopeptidase inhibitor 2 (TIMP2) Biomarker Activity (AID 2283071); conditions: primary human keratinocytes with fibroblasts; actives raise or lower the signal
Summary of the method: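 TIMP-2 measured by ELISA at 24 h in human keratinocyte/fibroblast primary co-cultures exposed to chemicals. Both increases and decreases were fitted against DMSO. Parallel cultures were stained with SRB for total protein as an overt-cytotoxicity check.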

Measured: AC50

E-selectin (Homo sapiens), sequence (P16581 whole entry, looked up): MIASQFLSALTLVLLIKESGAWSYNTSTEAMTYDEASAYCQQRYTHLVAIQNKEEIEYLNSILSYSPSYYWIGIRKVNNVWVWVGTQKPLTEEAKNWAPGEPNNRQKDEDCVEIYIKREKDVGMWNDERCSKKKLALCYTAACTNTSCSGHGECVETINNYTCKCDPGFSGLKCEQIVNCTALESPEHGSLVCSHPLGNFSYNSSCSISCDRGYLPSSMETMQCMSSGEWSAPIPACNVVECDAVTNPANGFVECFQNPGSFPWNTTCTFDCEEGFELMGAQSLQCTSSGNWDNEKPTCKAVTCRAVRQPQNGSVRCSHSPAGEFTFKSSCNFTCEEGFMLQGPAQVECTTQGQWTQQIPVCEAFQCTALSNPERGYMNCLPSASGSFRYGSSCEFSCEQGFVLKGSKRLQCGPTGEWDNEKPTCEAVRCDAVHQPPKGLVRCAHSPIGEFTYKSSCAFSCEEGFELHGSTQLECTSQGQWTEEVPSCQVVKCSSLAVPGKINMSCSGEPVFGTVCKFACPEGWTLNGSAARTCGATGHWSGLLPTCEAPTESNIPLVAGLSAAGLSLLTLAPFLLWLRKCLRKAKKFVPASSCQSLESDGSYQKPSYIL

CCCCC(CC)COC(=O)CC(C(=O)OCC(CC)CCCC)S(=O)(=O)O (centres undefined)
active: [1] 20 µM | [2] 11.8 µM | [3] 25.7 µM | [4] 6.62 µM | [5] 9.12 µM | [6] 11.8 µM | [7] 6.69 µM | [8] 8.47 µM | [9] 8.83 µM | [10] 2.66 µM | [11] 3.25 µM | [12] 4.84 µM | [13] 12 µM | [14] 32.3 µM | [15] 38 µM | [16] 31.6 µM | [17] 30.7 µM | [18] 32.3 µM | [19] 30.9 µM

COc1cc(C=O)ccc1O
inactive: all assays above
